{
  "source": "PubChem BioAssay AID449762",
  "about": "(Southern Research Specialized Biocontainment Screening …, 2010)",
  "note": "Out of some 330,000 compounds screened, about 1,900 (0.58%) were called active. Another 4% or so got no clear call; they are omitted. Cut-off read from the data, not from the text of the source: inconclusive = inhibition above about 70% without an active follow-up result; inactive = below that. These entries were drawn from the full list. Measured potencies and affinities stand elsewhere.",
  "data": [
    {"assay": "M. tuberculosis growth inhibition, HTS (AID 449762);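 note: bacterial growth assessed after seven days of incubation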", "conditions": "M. tuberculosis H37Rv growth inhibition, 7H9 media; at 25 µM; stronger effect = higher value", "values": [
      {"smiles": "Cc1ccc(NC(=O)c2nc[nH]c2C(=O)NCCCNC(=O)c2[nH]cnc2C(=O)Nc2ccc(C)cc2)cc1", "inhibition": "5.52% (inactive)"},
      {"smiles": "c1ccc(Nc2ccc(-n3ccnc3)nn2)cc1", "inhibition": "-2% (inactive)"},
      {"smiles": "Cc1ccc(Nc2ccc(-n3ccnc3)nn2)cc1C", "inhibition": "-0.37% (inactive)"},
      {"smiles": "COCc1cc(=O)[nH]c(/N=C(\\N)Nc2ccc(C)cc2)n1", "inhibition": "-14.4% (inactive)"},
      {"smiles": "Cc1nn(C)c(C)c1Nc1ccc(N2C(=O)C3C4C=CC(C4)C3C2=O)cc1[N+](=O)[O-]", "note": "(stereo unspecified)", "inhibition": "10.1% (inactive)"},
      {"smiles": "CCCn1nnnc1SCC(=O)N1C(C)CCCC1C", "note": "(stereo unspecified)", "inhibition": "5.01% (inactive)"},
      {"smiles": "COc1ccccc1COCC(O)CNCCc1ccc(C(F)(F)F)cc1", "note": "(stereo unspecified)", "inhibition": "1.34% (inactive)"},
      {"smiles": "COc1ccc(C(OCC(O)CNCCc2ccccc2)c2ccc(OC)cc2)cc1", "note": "(stereo unspecified)", "inhibition": "19.9% (inactive)"},
      {"smiles": "O=C(O)CCn1nnc(-c2ccccc2)n1", "inhibition": "-0.81% (inactive)"},
      {"smiles": "COc1ccc(OCC(=O)N(Cc2ccco2)C2CCS(=O)(=O)C2)cc1", "note": "(stereo unspecified)", "inhibition": "3.83% (inactive)"},
      {"smiles": "Cc1ccc(S(=O)(=O)N2CCCCC2)cc1NC(=O)C1CCC1", "inhibition": "0.72% (inactive)"},
      {"smiles": "Cc1ccc(-c2nc3ccccc3c(=O)o2)cc1", "inhibition": "12.5% (inactive)"},
      {"smiles": "Cc1ccc(-c2nc3ccsc3c(=O)[nH]2)cc1", "inhibition": "5.58% (inactive)"},
      {"smiles": "C=CCN1C(=O)/C(=C/c2cccs2)S/C1=N\\S(=O)(=O)c1ccc(F)cc1", "inhibition": "0.38% (inactive)"},
      {"smiles": "COc1ccc(NC(=O)CCNC(=O)C2CCN(S(=O)(=O)c3ccc(OC)cc3)CC2)cc1", "inhibition": "10.1% (inactive)"},
      {"smiles": "O=C(COc1cc(O)c2c(=O)cc(-c3ccccc3)oc2c1)c1ccccc1", "inhibition": "-3.97% (inactive)"},
      {"smiles": "CC(C)(C)OC(=O)COc1cc(O)c2c(=O)cc(-c3ccccc3)oc2c1", "inhibition": "39.4% (inactive)"},
      {"smiles": "CSc1nnc(-c2cc(Br)ccc2N=Cc2c(C)[nH]n(-c3ccccc3)c2=O)c(=O)[nH]1", "inhibition": "4.16% (inactive)"},
      {"smiles": "O=[N+]([O-])c1c(Nc2ccccc2O)cc(N2CCOCC2)c2nonc12", "inhibition": "0.81% (inactive)"},
      {"smiles": "CCOC(=O)C1CCCN(S(=O)(=O)c2ccc(-c3cc(C)no3)s2)C1", "note": "(stereo unspecified)", "inhibition": "3.93% (inactive)"},
      {"smiles": "CCO[C@H]1OC(C(=O)NCc2nc3ccccc3[nH]2)=C[C@@H](c2ccccc2)[C@@H]1CCCO", "inhibition": "-4.83% (inactive)"},
      {"smiles": "CCO[C@@H]1OC(C(=O)NCc2nc3ccccc3[nH]2)=C[C@H](c2ccccc2)[C@H]1CCCO", "inhibition": "10.6% (inactive)"},
      {"smiles": "O=C(CSc1nc2ccccc2nc1N1CCCCC1)N1CCN(c2ccccc2)CC1", "inhibition": "-7.86% (inactive)"},
      {"smiles": "Cc1ccc(C)n1CCN1CCN(C(=O)CSc2nc3ccccc3nc2N2CCOCC2)CC1", "inhibition": "5.46% (inactive)"},
      {"smiles": "COc1ccc2[nH]c(=O)c(CN(CC3CCCO3)S(=O)(=O)c3ccccc3)cc2c1", "note": "(stereo unspecified)", "inhibition": "2.57% (inactive)"},
      {"smiles": "Cc1ccccc1OCC(=O)NNC(=O)C1CCCCC1C(=O)O", "note": "(stereo unspecified)", "inhibition": "2.25% (inactive)"},
      {"smiles": "Cc1cccc(N(C(=O)c2nsc(Cl)c2Cl)C(C(=O)NC2CCCC2)c2ccc(O)cc2)c1", "note": "(stereo unspecified)", "inhibition": "-12.7% (inactive)"},
      {"smiles": "Cc1ccc(C)c(N(C(=O)c2nsc(Cl)c2Cl)C(C(=O)NC2CCCC2)c2ccc(O)cc2)c1", "note": "(stereo unspecified)", "inhibition": "-2.81% (inactive)"},
      {"smiles": "C=CCc1c(C)nn(CC(=O)O)c1-c1ccccc1", "inhibition": "-6.59% (inactive)"},
      {"smiles": "COc1ccc(S(=O)(=O)N2CCC(C(=O)NC(c3nc4ccccc4[nH]3)C(C)C)CC2)cc1", "note": "(stereo unspecified)", "inhibition": "-6.28% (inactive)"},
      {"smiles": "O=C(Nc1cc(S(=O)(=O)N2CCOCC2)ccc1N1CCCC1)C1COc2ccccc2O1", "note": "(stereo unspecified)", "inhibition": "-4.41% (inactive)"},
      {"smiles": "COC(=O)/C(=C1/Oc2ccc(C(C)(C)C)cc2S1)C(F)(F)F", "inhibition": "-1.9% (inactive)"},
      {"smiles": "COC(=O)/C(=C1/Oc2ccc(C)cc2S1)C(F)(F)F", "inhibition": "4.4% (inactive)"},
      {"smiles": "O=S(=O)(c1ccc(Cl)c(NC(=S)Nc2cccc(O)c2)c1)N1CCOCC1", "inhibition": "1.85% (inactive)"},
      {"smiles": "CC12CCC(=O)N1C(C(=O)N1CCN(S(=O)(=O)c3cccc(C(F)(F)F)c3)CC1)CS2", "note": "(stereo unspecified)", "inhibition": "2.29% (inactive)"},
      {"smiles": "O=C(Nc1nc2ccc(Cl)cc2s1)C1CC1", "inhibition": "7.91% (inactive)"},
      {"smiles": "CC1CC1C(=O)Nc1nc2ccc(Cl)cc2s1", "note": "(stereo unspecified)", "inhibition": "16.9% (inactive)"},
      {"smiles": "O=C(Cc1nnc(NC(=O)Nc2ccc(F)cc2)s1)NCc1ccccc1", "inhibition": "-2.08% (inactive)"},
      {"smiles": "COc1ccc(N2C(=O)CCC2=O)cc1", "inhibition": "-16.1% (inactive)"},
      {"smiles": "CCOc1ccc(C(=O)NNC(=O)CN2C(=O)C3CC=CCC3C2=O)cc1OC", "note": "(stereo unspecified)", "inhibition": "3.32% (inactive)"},
      {"smiles": "CCN(C(=O)COC(=O)CNC(=O)c1sc2ccccc2c1Cl)C1CCCCC1", "inhibition": "39.4% (inactive)"},
      {"smiles": "CC1CCCC(NC(=O)COC(=O)c2sc3ccccc3c2Cl)C1C", "note": "(stereo unspecified)", "inhibition": "-11.1% (inactive)"},
      {"smiles": "CN(C(=O)COC(=O)c1ccc(Cl)cc1N)C1CCCCC1", "inhibition": "-0.1% (inactive)"},
      {"smiles": "CN(C(=O)COC(=O)c1cc(NS(=O)(=O)c2cc([N+](=O)[O-])ccc2Cl)ccc1O)C1CCCCC1", "inhibition": "0.85% (inactive)"},
      {"smiles": "C=CCn1c(N)c(C(=O)N2CCOCC2)sc1=S", "inhibition": "-5.77% (inactive)"},
      {"smiles": "c1ccc(CCNc2ncnc3sccc23)nc1", "inhibition": "-8.28% (inactive)"}
    ]}
  ]
}
